# In PubChem BioAssay AID493072 (Broad Institute, 2011):
# Measured potencies and affinities stand elsewhere. Active and inactive are the calls of the source.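 The calls were made as follows: active = signal drops and a fitted half-effect dose is at or below ten times that sample's top valid dose; inconclusive = flat fit with a moderate drop, or a poor fit; inactive = the rest.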
# Test: inhibitors of AI-2 quorum sensing in V. harveyi, dose response, LuxS, LuxPQ, dry powder, set 2 (AID 493072)
structure (smiles),measurement,value
CCc1ccc(C(=O)Nc2ccc(Br)cn2)cc1,outcome,inactive
